Shown is part of a subset that was picked to be rich in hits.
C_diff_HTS = blocks growth of Clostridium difficile | Clostridium difficile clinical isolate growth, OD600, 24 h; stronger effect = lower value | growth activity, negative = inhibition, % at 16 µg/mL (by protocol) | hit rate 0.25% among 86,000;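 active means mean growth activity at or below -80% and every replicate also at or below -80%; inconclusive means mean at or below -80% but some replicate above -80%; inactive means mean growth activity above -80%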;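 further: 0% = DMSO wells and -100% = levofloxacin 16 µg/mL wells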
T_cruzi_growth-1 = blocks T. cruzi growth in NIH3T3 culture; T. cruzi beta-gal in NIH3T3, GalScreen luminescence, 90 h; inhibition, % at 8.34 µM; hit rate 5.9% among 77,000;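 active means mean inhibition above about 93%, with at least 55% of replicates each passing it, limit read from the data, passing the limit was not always enough; inconclusive means only one of those two conditions holds; inactive means neither condition holds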
T_cruzi_growth-2 = Trypanosoma cruzi proliferation inhibition; hit rate 72% among 5,600; T. cruzi beta-gal in NIH3T3, GalScreen luminescence, 90 h; shares compounds with T_cruzi_growth-1; inhibition, % at 8.35 µM; AID 651739;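 active means mean replicate inhibition above about 95% and at least 55% of replicates individually reaching it, limit read from the data; inconclusive means only one of the two criteria is met; inactive means neither criterion is met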
T_cruzi_growth-3 = blocks T. cruzi growth in NIH3T3 host cells; shares compounds with T_cruzi_growth-1; T. cruzi beta-gal in NIH3T3, GalScreen luminescence, 90 h; inhibition, % at 2.09 µM; hit rate 21% among 5,600; AID 651740;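 active means mean inhibition above about 95%, with at least 55% of replicates also reaching it, limit read from the data; inconclusive means meets just one of the two conditions; inactive means meets neither condition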;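 further: plate controls were neutral control median for no effect and positive control median for full effect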
NIH3T3_tox = NIH/3T3 (mouse) viability loss; shares compounds with T_cruzi_growth-1; hit rate 14% among 5,600; NIH/3T3 viability, CellTiter-Glo ATP luminescence, 90 h; AID 651742; cytotoxicity (signal decrease), % at 8.35 µM;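 active means mean signal decrease across replicates above about 35% based on untreated-well scatter, with enough replicates individually passing, limit read from the data; inconclusive means no rule stated though some were filed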;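 further: 0% = median of neutral control wells and 100% = median of positive control wells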
3T3_cytotox_2 = cytotoxicity in mouse NIH/3T3 fibroblasts; shares compounds with T_cruzi_growth-1; NIH/3T3 viability, CellTiter-Glo ATP luminescence, 90 h; inhibition, % at 24.9 µM; hit rate 56% among 5,600;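 active means mean loss of cell viability signal at or above a set limit, and enough replicates individually reaching it; inconclusive means meets only the mean limit or only the replicate share; inactive means meets neither condition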;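 further: 0% = median of neutral control wells and 100% = median of positive control wells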
* hit, by the source's call; ? = inconclusive; / = no result given; ! = a repeat was not active.

SMILES C_diff_HTS T_cruzi_growth-1 T_cruzi_growth-2 T_cruzi_growth-3 NIH3T3_tox 3T3_cytotox_2
O=C(Nc1ccccc1)N1C[C@@H]2[C@H](c3ccccc31)[C@H](CO)N2Cc1ccccc1Cl 4 ? 97* 42 11 6
N#C[C@@H]1[C@H](c2ccc(C#Cc3cccc(F)c3)cc2)[C@@H](CO)N1C(=O)C1CC1 -5 ? 101* 95 3 71*
COc1cccc(-c2ccc([C@H]3[C@@H](CO)N4CCCCN(C(=O)NC(C)C)C[C@H]34)cc2)c1 10 117* 108* 69 -6 61*
O=C(C[C@H]1CC[C@@H]2[C@H](COC[C@H](O)CN2Cc2ccccc2F)O1)NCc1ccccc1F 2 0 / / / /
O=C(C[C@@H]1C[C@H]2c3cc(NC(=O)c4cccnc4)ccc3O[C@H]2[C@H](CO)O1)NCc1ccccc1F -2 -7 / / / /
C[C@@H]1CCCCO[C@@H](CN(C)Cc2ccc3c(c2)OCO3)[C@H](C)CN([C@H](C)CO)C(=O)c2cc(NC(=O)Nc3ccccc3)ccc2O1 14 ? 99* 105* 12 104*
C[C@H]1CN([C@@H](C)CO)S(=O)(=O)c2ccc(/C=C/c3ccccc3)cc2O[C@H]1CN(C)C(=O)NC1CCCC1 -2 102* 99* 73 34 102*
C[C@H](CO)N1C[C@H](C)[C@@H](CN(C)Cc2ccncc2)Oc2ncc(C#Cc3ccccn3)cc2C1=O 0 ? 108* 47 -14 7
CCN1[C@@H]2c3ccc(-c4cccc(F)c4)c(=O)n3C[C@@H]2[C@@H](CO)[C@@H]1C(=O)N[C@@H](C)c1ccccc1 2 102* 25 30 1 25*
C[C@H](CO)N1C[C@H](C)[C@@H](CN(C)Cc2ccccc2)OCc2cn(nn2)CCCC1=O -1 -1 / / / /
C[C@@H]1CCCCO[C@H](CN(C)S(=O)(=O)c2cccs2)[C@@H](C)CN([C@H](C)CO)C(=O)c2cc(NC(=O)NC3CCCCC3)ccc2O1 5 28 / / / /
Cc1ccc(S(=O)(=O)N(C)C[C@@H]2OCCCC[C@@H](C)Oc3ccc(NC(=O)C4CCCCC4)cc3C(=O)N([C@H](C)CO)C[C@@H]2C)cc1 0 11 / / / /
C[C@@H]1CN([C@H](C)CO)S(=O)(=O)c2ccc(/C=C/c3ccccc3)cc2O[C@@H]1CN(C)C(=O)c1ccccc1 5 123* 105* 77 79* 79*
N#C[C@@H]1[C@@H](c2ccc(-c3ccccc3F)cc2)[C@H](CO)N1C(=O)C1CC1 7 63 / / / /
N#C[C@@H]1[C@H](c2ccc(-c3ccc(F)cc3)cc2)[C@H](CO)N1c1nc(-c2ccccc2)cs1 -9 101* -11 31 -5 -11
CC(C)NC(=O)N(C)C[C@H]1Oc2cc(C#Cc3ccccn3)ccc2S(=O)(=O)N([C@@H](C)CO)C[C@H]1C -3 48 / / / /
C[C@H]1CN([C@@H](C)CO)C(=O)c2cc(-c3cccc(F)c3)cnc2O[C@@H]1CN(C)CC1CCOCC1 4 / / / / /
C[C@@H]1CCCCO[C@H](CN(C)Cc2ccc(C(F)(F)F)cc2)[C@H](C)CN([C@H](C)CO)C(=O)c2cc(NC(=O)Nc3ccc4c(c3)OCO4)ccc2O1 / 90 / / / /
COCC#Cc1ccc2c(c1)O[C@H](CN(C)Cc1ccccc1F)[C@H](C)CN([C@@H](C)CO)S2(=O)=O -1 -25 / / / /
O=C(Nc1ccccc1)N1CCCCN2[C@H](C1)[C@@H](c1ccc(Br)cc1)[C@@H]2CO 5 53 / / / /
CC(C)NC(=O)Nc1cccc2c1O[C@@H](CN(C)C(=O)Nc1ccc3c(c1)OCO3)[C@H](C)CN([C@H](C)CO)C2=O / 39 / / / /
C[C@@H]1CCCCO[C@H](CN(C)C(=O)Nc2ccc(F)cc2)[C@H](C)CN([C@H](C)CO)C(=O)c2cc(NC(=O)Nc3ccc(C(F)(F)F)cc3)ccc2O1 4 93 / / / /
CCC(=O)N1CC[C@@H]2[C@H]1c1cc(-c3ccc(OC)cc3)ccc1N(C)[C@H]2CO 7 94 / / / /
C[C@H](CO)N1C[C@H](C)[C@@H](CN(C)C(=O)Nc2ccc(F)cc2)OCCCC[C@H](C)Oc2ccc(NC(=O)NC3CCCCC3)cc2C1=O -6 ? 109* 68 18 -27
COCC(=O)NC[C@H]1N[C@H](CO)[C@H]1c1ccc(-c2ccccc2F)cc1 -4 15 / / / /
SMILES C_diff_HTS T_cruzi_growth-1 T_cruzi_growth-2 T_cruzi_growth-3 NIH3T3_tox 3T3_cytotox_2
COc1ccccc1CN1[C@@H]2c3cccc(=O)n3C[C@@H]2[C@@H](CO)[C@@H]1C(=O)NCc1ccccc1 2 -21 / / / /
COc1ccc(C#Cc2ccc([C@@H]3[C@@H](CO)N4CCCCN(C(=O)c5ccncc5)C[C@H]34)cc2)cc1 -5 112* 107* 38 45* 103*
C[C@@H]1CN([C@H](C)CO)C(=O)c2cc(NC(=O)C3CCCCC3)ccc2O[C@@H](C)CCCCO[C@@H]1CN(C)S(=O)(=O)c1ccc(Cl)cc1 5 102* 104* 69 10 20
O=C(C[C@H]1CC[C@@H]2[C@H](COC[C@H](O)CN2Cc2cc(F)cc(F)c2)O1)Nc1nccs1 8 26 / / / /
CNC[C@@H]1OCCCC[C@H](C)Oc2ccc(NS(C)(=O)=O)cc2C(=O)N([C@@H](C)CO)C[C@@H]1C 2 7 / / / /
N#C[C@@H]1[C@@H](c2ccc(/C=C/c3ccccc3)cc2)[C@@H](CO)N1C(=O)C1CCCC1 5 26 / / / /
O=S(=O)(c1ccccc1)N1CCCCN2[C@H](CO)[C@H](c3ccc(C#Cc4ccccn4)cc3)[C@H]2C1 -3 72 / / / /
CN1[C@@H](CO)[C@@H]2c3ccccc3N(C(=O)Nc3cc(F)ccc3F)C[C@@H]21 1 -5 / / / /
O=C(Nc1ccccc1)N1CCCCN2[C@H](CO)[C@@H](c3ccc(-c4ccncc4)cc3)[C@@H]2C1 4 71 / / / /
C[C@H]1CN([C@@H](C)CO)S(=O)(=O)c2ccc(C#Cc3ccccn3)cc2O[C@H]1CN(C)CC1CC1 4 20 / / / /
CCCc1cn(CC[C@H]2CC[C@@H](NC(=O)C3CCC3)[C@@H](CO)O2)nn1 1 / / / / /
COc1cccc(-c2ccc([C@@H]3[C@H]4CN(CC5CC5)CCCCN4[C@H]3CO)cc2)c1 0 93 / / / /
COc1cccc(C(=O)Nc2ccc3c(c2)C(=O)N(C)[C@H]2CC[C@@H](CC(=O)NCCCN4CCOCC4)O[C@@H]2CO3)c1 5 -63 / / / /
O=C(Nc1ccccc1)N1CCCCN2[C@@H](CO)[C@H](c3ccc(-c4ccccc4)cc3)[C@@H]2C1 29 99* 91 74 44* 103*
CC(C)CC#Cc1ccc2c(c1)O[C@H](CN(C)C(=O)Nc1ccccc1)[C@@H](C)CN([C@@H](C)CO)S2(=O)=O 3 125* 105* ? 11 101*
C[C@@H]1CN([C@H](C)CO)C(=O)c2cc(C#C[C@@H](C)O)cnc2O[C@@H]1CN(C)Cc1ccccn1 2 -44 / / / /
Cc1ccc(S(=O)(=O)N(C)C[C@H]2Oc3cc(C#CC4CCCC4)ccc3S(=O)(=O)N([C@@H](C)CO)C[C@@H]2C)cc1 14 121* 97* 109* 30 44*

High-throughput results as filed in PubChem BioAssay.
